BJeLR lethal: BJeLR cell viability loss. BJeLR (HRASV12) viability, CellTiter-Glo ATP luminescence, 48 h. inhibition, % (concentration not given with the values). 0.17% of 300,000 active. AID 1554; in the data active = inhibition above about 50%
ugtP null kill: kills S. aureus RN4220 lacking UgtP. 0.54% of 330,000 active. S. aureus RN4220 ugtP deletion, OD600 growth, 16 h. growth inhibition, % (test concentration not listed). AID 1259309; in the data active = growth inhibition above about 68%;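 note: plate controls were untreated wells for no effect and antibiotic for full effect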
PrPC TRFRET: reduces human prion protein on the cell surface; P04156; cell surface PrPC, TR-FRET read-out; inhibition, % at 13.8 µM; 0.43% of 370,000 active; in the data active = inhibition above about 24%; note: 0% = median of the test wells and 100% = reference compound wells
RN4220 kill: S. aureus RN4220 growth inhibition | 0.33% of 330,000 active | OD600, 16 h | inhibition, % (concentration not given with the values); in the data active = inhibition above about 85%;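 note: plate controls were untreated cells for no effect and reference antibiotic for full effect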
Starred values were filed as active, the others as inactive. In the library only some 0.95% were active in any assay of this set; here they are far more common.

For COc1ccc(/C=C/C(=O)OCC(=O)NC2CCCC(C)C2C)c(OC)c1 (configuration not stated) the results were ugtP null kill 85*, PrPC TRFRET -3 and RN4220 kill 1.
For CN1CCN(c2ccc(NC(=S)NC(=O)c3cccc4ccccc34)cc2)CC1 the results were BJeLR lethal 2, ugtP null kill 95*, PrPC TRFRET 0 and RN4220 kill 4.
COc1ccc(N2C(N)=NC(N)=NC2(C)C)cc1 was read as BJeLR lethal 6 and PrPC TRFRET 1.
For C=CC1=C(C(=O)O)N2C(=O)C(NC(=O)Cc3ccccc3)C2SC1 (configuration not stated) the results were BJeLR lethal 5, ugtP null kill 101*, PrPC TRFRET -6 and RN4220 kill 101*.
Cc1cc(C)c(S(=O)(=O)Nc2ccc(N3CCOCC3)cc2)c(C)c1 was read as BJeLR lethal 18, ugtP null kill -2, PrPC TRFRET 6 and RN4220 kill 14.
`Brc1ccc(-c2nnc3sc(CNCc4ccc5c(c4)OCO5)cn23)cc1` gave BJeLR lethal -3, ugtP null kill 13, PrPC TRFRET -9 and RN4220 kill 16.
For CCOc1cc(/C=N\O)cc(Cl)c1OCC the results were BJeLR lethal -6 and PrPC TRFRET -7.
CC(C)Oc1ccc(C(=O)Nc2ccc(N3CCN(C(=O)c4ccco4)CC3)cc2)cc1 was read as BJeLR lethal -5, ugtP null kill 2, PrPC TRFRET 1 and RN4220 kill 1.
`C[C@H]1CCC/C=C/[C@@H]2C[C@H](O)C[C@H]2[C@H](O)[C@H](S(=O)c2ccc(O)cc2)CC(=O)O1` (some centres not stated) gave PrPC TRFRET 89*.
Screening Cc1cc(N2CCOCC2)n2ncc(-c3ccc(Cl)cc3)c2n1 returned BJeLR lethal -7, ugtP null kill 58, PrPC TRFRET -1 and RN4220 kill 1.
For CCCc1noc2c1C(=NO)CC(CC(C)SCC)C2 (configuration not stated) the results were ugtP null kill 31 and RN4220 kill 7.
`N#C/C(=C\c1ccc([N+](=O)[O-])o1)c1nc2ccccc2[nH]1` gave BJeLR lethal 44, ugtP null kill 100*, PrPC TRFRET -4 and RN4220 kill 100*.
`O=[N+]([O-])c1cccc(C=NNc2cc(N3CCOCC3)ncn2)c1` gave ugtP null kill 4 and RN4220 kill 2.
Screening C=CCOc1ccc2cccc(C=NNC(=O)c3cc4cc([N+](=O)[O-])ccc4s3)c2c1 returned ugtP null kill 5 and RN4220 kill 1.
For COC(=O)c1ccc2c(=O)n(-c3ccccc3F)c(=S)[nH]c2c1 the results were BJeLR lethal 5, ugtP null kill active, PrPC TRFRET 8 and RN4220 kill 88.
For CCCCN1C(=N)N(C(CCC)CN2CCCC2CN2C(N)=NCC2Cc2ccccc2)CC1C(C)CC (configuration not stated) the results were ugtP null kill -1 and RN4220 kill -7.
`CC(=O)c1cc(-c2cc(C(=O)O)cc([N+](=O)[O-])c2)c(=O)n2c1CCC2` gave PrPC TRFRET -14.
`COc1cccc(NC(=S)NCc2ccc3c(c2)cc(C)n3C)c1` gave BJeLR lethal 6, ugtP null kill -4, PrPC TRFRET 19 and RN4220 kill 3.
`O=C(O)c1ccccc1NS(=O)(=O)c1ccc(NN=Cc2cccc(Cl)c2)c([N+](=O)[O-])c1` gave ugtP null kill 90*, PrPC TRFRET -3 and RN4220 kill -11.
For CC(=O)NC(c1ccc(C)cc1)c1cc(Cl)c2cccnc2c1O (configuration not stated) the results were BJeLR lethal 12 and PrPC TRFRET 9.
For O=C(O)CCCCCN1C(=O)/C(=C/c2cn(-c3ccccc3)nc2-c2cccs2)SC1=S the results were ugtP null kill 78, PrPC TRFRET 6 and RN4220 kill 45.
N#CC1=C(N)Oc2cc(N)ccc2C1c1cccc(Br)c1 (configuration not stated) was read as BJeLR lethal 56*, ugtP null kill -9, PrPC TRFRET -6 and RN4220 kill 0.
Screening COc1ccc(C(=O)CSc2ccc(-c3ccccc3)nn2)cc1 returned BJeLR lethal 3, ugtP null kill -4, PrPC TRFRET 2 and RN4220 kill 10.
COc1cc2c3cc1Oc1c(OC)c(OC)cc4c1[C@H](Cc1ccc(cc1)Oc1cc(ccc1O)C[C@H]3N(C)CC2)N(C)CC4 was read as PrPC TRFRET -5.
Screening C[C@H]1CCC/C=C/[C@@H]2C[C@H](O)C[C@H]2[C@@H](O)/C=C/C(=O)O1 returned PrPC TRFRET 93*.
`COc1ccc(C=NOCc2ccc(Br)cc2)c(OC)c1` gave ugtP null kill 87* and RN4220 kill -2.
Screening O=c1c2ccccc2nc(/C=C/c2ccc([N+](=O)[O-])o2)n1-c1ccc(O)cc1 returned BJeLR lethal 64*, ugtP null kill 100*, PrPC TRFRET -5 and RN4220 kill 99*.
`COC(=O)[C@@]1(C)CC[C@]2(C)CC[C@@]3(C)C(=CC(=O)C4[C@@]5(C)CCC(O)C(C)(C)C5CC[C@]43C)C2C1` (some centres not stated) gave ugtP null kill -10 and RN4220 kill 7.
Screening Cc1nn(-c2ccc(Cl)cc2)c(=O)c2ccccc12 returned BJeLR lethal 4, ugtP null kill 8, PrPC TRFRET -1 and RN4220 kill 5.
O=C1NC(=S)SC1=Cc1ccc(F)cc1 was read as ugtP null kill 92*, PrPC TRFRET -6 and RN4220 kill 90*.
Screening O=C(Nc1nnc(-c2ccccc2Cl)o1)c1ccc(S(=O)(=O)N2CCCCCC2)cc1 returned BJeLR lethal 10, ugtP null kill 96* and RN4220 kill 100*.
`CC(C)=CCc1c(O)cc(O)c2c(=O)c3c(CC=C(C)C)c(O)ccc3oc12` gave BJeLR lethal 6, ugtP null kill 100* and RN4220 kill 100*.
O=C(c1ccc(CS(=O)Cc2ccc(Cl)cc2)o1)N1CCN(c2cccc(Cl)c2)CC1 (configuration not stated) was read as BJeLR lethal -3, ugtP null kill 93*, PrPC TRFRET 8 and RN4220 kill -8.
COc1ccc(Cn2c(SCc3ccc(C)cc3)nc3cc(OC)c(OC)cc3c2=N)cc1Cl was read as BJeLR lethal 5, ugtP null kill 99*, PrPC TRFRET -4 and RN4220 kill 100*.
`Cc1nn(-c2ccc3ccccc3c2)c(=O)c2ccccc12` gave BJeLR lethal 2, ugtP null kill 15, PrPC TRFRET -12 and RN4220 kill -2.
`C[n+]1c2n(c3ccccc31)N=C(c1cc(C(C)(C)C)c(O)c(C(C)(C)C)c1)CS2` gave BJeLR lethal -1, ugtP null kill 98*, PrPC TRFRET 20 and RN4220 kill 99*.
For CCCCN(CC)S(=O)(=O)c1ccc(C(=O)Nc2nnc(-c3ccccc3Cl)o2)cc1 the results were BJeLR lethal 1, ugtP null kill 100* and RN4220 kill 100*.
Screening CCCN1C(=O)/C(=C/c2ccc3c(c2)OCO3)NC1=S returned BJeLR lethal 2, ugtP null kill 3, PrPC TRFRET 1 and RN4220 kill 1.
CCCCCCCCCn1c2c(c(=N)c3c1CCC3)CCC2 was read as BJeLR lethal 39, ugtP null kill 101* and RN4220 kill 100*.
`C[C@]12CCC3C(CCC4=CC(O)CC[C@@]43/C=N/O)C1(O)CCC2C1=CC(=O)OC1` (some centres not stated) gave BJeLR lethal 69* and PrPC TRFRET 2.

Screening data (PubChem BioAssay)
